The subject of test [1] is S. cerevisiae SK1 pCDA2-eGFP (USY613), sporulating. As to the kind of experiment: CDA2-GFP sporulation assay sensitivity score (z-score vs DMSO controls); higher = stronger inhibition of sporulation, active = hit call of the paper.
In test [2] the test system is S. cerevisiae AD1-9 (efflux-pump deficient), vegetative growth in YPD. As to the kind of experiment: growth sensitivity score (doubling time z-score vs DMSO controls); higher = slower growth, strongly negative scores also mark growth inhibition (complete suppression), active = hit call of the paper. An outline of the steps:
(§1)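 Rich medium in microtiter plates was seeded with Saccharomyces cerevisiae strains BY4741 and AD1-9 at an OD600 of 0.065, and compounds were added as a 1:100 dilution of DMSO stock. A Tecan GENios reader recorded optical density every 15 min for 24 hours, with eight solvent-only wells in each experiment. Average doubling time was the time to reach a set generation point divided by generation number. The growth sensitivity score was the compound mean minus the solvent-only mean, divided by the solvent-only standard deviation.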

The test system of test [3] is S. cerevisiae BY4741 (wild-type), vegetative growth in YPD. The description is as above. The method, boiled down:
as §1

Where [4] appears, read: stock concentration (mM, diluted 1:100): 10.
Where [5] appears, read: stock concentration (mM, diluted 1:100): 11.3.
Setting [6] is: stock concentration (mM, diluted 1:100): 7.3.
Where [7] appears, read: stock concentration (mM, diluted 1:100): 10.1.
[8] abbreviates: stock concentration (mM, diluted 1:100): 8.2.
[9] abbreviates: stock concentration (mM, diluted 1:100): 9.8.

Structures can show the parent of a compound that is named as a salt.
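For CDA2-GFP sporulation assay sensitivity score (z-score vs DMSO controls) in this document: active if sensitivity score above 5.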

Take `CC(C)CC(N(C)C)C1(c2ccc(Cl)cc2)CCC1` (stereo not drawn) [Sibutramine hydrochloride]: in test [1] (setting [4]), the “CDA2-GFP sporulation assay sensitivity score” value is 8.57 (inactive). Moreover, the growth sensitivity score was 6.62 (active) in test [2] (setting [4]) and 1.85 (inactive) in test [3] (setting [4]).

As for `CNCC(O)c1ccc(O)cc1` (stereo not drawn) [Synephrine], in test [1] (setting [4]), the “CDA2-GFP sporulation assay sensitivity score” value is 4.04 (inactive). The growth sensitivity score is 0.18 (inactive) in test [2] (setting [4]) and -1.07 (inactive) in test [3] (setting [4]).

As for `CC(C)CC(N(C)C)C1(c2ccc(Cl)cc2)CCC1` (stereo not drawn) [Sibutramine], the “CDA2-GFP sporulation assay sensitivity score” value in test [1] (setting [5]) is 3.27 (inactive). The growth sensitivity score in test [2] (setting [5]) is 5.47 (active); in test [3] (setting [5]), 3.69 (active).

`C[C@]12CC[C@H]3[C@@H](CCC4=CC(=O)CC[C@@]43C)[C@@H]1CC[C@@H]2O` [Testosterone]: in test [1] (setting [4]), the “CDA2-GFP sporulation assay sensitivity score” value was 21.1 (active). The results for the growth sensitivity score in test [2] (setting [4]) and in test [3] (setting [4]) were 44.5 (active) and 4.61 (active), respectively.

Consider `COc1ccc2[nH]cc(CCN)c2c1` [5-Methoxytryptamine], for which, in test [1] (setting [4]), the “CDA2-GFP sporulation assay sensitivity score” value was 3.61 (inactive). The growth sensitivity score is -1.13 (inactive) in test [2] (setting [4]) and 0.09 (inactive) in test [3] (setting [4]).

On to `CN1[C@@H]2CC(OC(=O)[C@H](CO)c3ccccc3)C[C@H]1[C@@H]1O[C@@H]12` (stereo partly drawn), for which the “CDA2-GFP sporulation assay sensitivity score” value in test [1] (setting [6]) is -0.1 (inactive). The growth sensitivity score was -1.56 (inactive) in test [2] (setting [6]) and -0.06 (inactive) in test [3] (setting [6]).

As for `O=C1Nc2ccc(Cl)cc2C(c2ccccc2Cl)=NC1O` (stereo not drawn) [Lorazepam], the “CDA2-GFP sporulation assay sensitivity score” value in test [1] (setting [4]) is 5 (inactive). The growth sensitivity score was 2.16 (active) in test [2] (setting [4]) and -0.91 (inactive) in test [3] (setting [4]).

As for `Cc1nnc2n1-c1ccc(Cl)cc1C(c1ccccc1)=NC2` [Alprazolam], the “CDA2-GFP sporulation assay sensitivity score” value in test [1] (setting [4]) was 0.37 (inactive). In addition, the growth sensitivity score in test [2] (setting [4]) was 5.38 (active); in test [3] (setting [4]), 0.23 (inactive).

`COc1cccc(C2(O)CCCCC2CN(C)C)c1` (stereo not drawn) [Tramadol]: in test [1] (setting [4]), the “CDA2-GFP sporulation assay sensitivity score” value is 0.06 (inactive). Moreover, the values for the growth sensitivity score in test [2] (setting [4]) and in test [3] (setting [4]) were -0.93 (inactive) and -0.39 (inactive), respectively.

For the compound `c1cncc([C@@H]2CCCN2)c1` [Nornicotine], the “CDA2-GFP sporulation assay sensitivity score” value in test [1] (setting [4]) is 2.1 (inactive). In addition, the values for the growth sensitivity score in test [2] (setting [4]) and in test [3] (setting [4]) were -0.25 (inactive) and 0.91 (inactive), respectively.

Consider `Oc1cc2c(cc1O)[C@H]1c3ccccc3CN[C@@H]1CC2`, for which the “CDA2-GFP sporulation assay sensitivity score” value in test [1] (setting [4]) is -1.42 (inactive). Besides, the growth sensitivity score in test [2] (setting [4]) was 0.66 (inactive); in test [3] (setting [4]) it was 0.31 (inactive).

`NC1=NC(=O)C(c2ccccc2)O1` (stereo not drawn) [Pemoline]: the “CDA2-GFP sporulation assay sensitivity score” value in test [1] (setting [4]) was 0.99 (inactive). The growth sensitivity score in test [2] (setting [4]) was 0.67 (inactive); in test [3] (setting [4]) it was -1.83 (inactive).

With `CCCN1C[C@H](CSC)C[C@@H]2c3cccc4[nH]cc(c34)C[C@H]21` [Pergolide mesylate], the growth sensitivity score in test [2] (setting [4]) is 3.13 (active); in test [3] (setting [4]), 2.05 (active).

`CC[C@@H](C(N)=O)N1CCCC1=O` [Levetiracetam]: the “CDA2-GFP sporulation assay sensitivity score” value in test [1] (setting [7]) is 1.7 (inactive). Also, the growth sensitivity score was -2.51 in test [2] (setting [7]) and -1.26 (inactive) in test [3] (setting [7]).

Turning to `CC[C@]1(O)CC[C@H]2[C@@H]3CCC4=CCCC[C@@H]4[C@H]3CC[C@@]21C` [Ethylestrenol], in test [1] (setting [4]), the “CDA2-GFP sporulation assay sensitivity score” value is 8.75 (active). The figures for the growth sensitivity score in test [2] (setting [4]) and in test [3] (setting [4]) were 93.9 (active) and 2.86 (active), respectively.

As for `CC(NC(C)(C)C)C(=O)c1cccc(Cl)c1` (stereo not drawn) [Amfebutamone hydrochloride], in test [1] (setting [7]), the “CDA2-GFP sporulation assay sensitivity score” value is 0.84 (inactive). Besides, the figures for the growth sensitivity score in test [2] (setting [7]) and in test [3] (setting [7]) were 0.01 (inactive) and -0.7 (inactive), respectively.

Consider `O=c1c2ccccc2[se]n1-c1ccccc1` [Ebselen], for which the growth sensitivity score in test [2] (setting [4]) is -16.9.

In the case of `COc1ccc2c(c1)[C@]13CCCC[C@@H]1[C@H](C2)N(C)CC3` [Dextromethorphan hydrobromide], the “CDA2-GFP sporulation assay sensitivity score” value in test [1] (setting [8]) was 14.1 (active). In addition, the results for the growth sensitivity score in test [2] (setting [8]) and in test [3] (setting [8]) were -0.05 (inactive) and -0.39 (inactive), respectively.

As for `COc1cc2c(cc1OC)[C@@]13CCN4CC5=CCO[C@H]6CC(=O)N2[C@H]1[C@H]6[C@H]5C[C@H]43` [Brucine], the “CDA2-GFP sporulation assay sensitivity score” value in test [1] (setting [4]) is -1.75 (inactive). For the same compound, the growth sensitivity score was -0.99 (inactive) in test [2] (setting [4]) and 0.41 (inactive) in test [3] (setting [4]).

As for `COc1ccc2[nH]cc(C3=CCNCC3)c2c1`, the growth sensitivity score in test [2] (setting [7]) was -2.3; in test [3] (setting [7]) it was -0.36 (inactive).

With `CN1C(=O)COc2c(C(=O)NC3CN4CCC3CC4)cc(Cl)cc21` (stereo not drawn) [Azasetron], the growth sensitivity score in test [2] (setting [4]) is -0.58 (inactive); in test [3] (setting [4]), -0.56 (inactive).

For `CC[C@@H]1C=CC=CC[C@H](C)[C@@H](O)[C@@H](C)C(=O)[C@H](C)[C@@H](O)[C@H](C)C(=O)[C@H](C)[C@@H](O)[C@H](C)C=CC(=O)O[C@H]2[C@@H](C)[C@@H](CC1)O[C@@]1(CC[C@@H](C)[C@@H](C[C@H](C)O)O1)[C@@H]2C` [Oligomycin c], the “CDA2-GFP sporulation assay sensitivity score” value in test [1] (setting [4]) is -1.43 (inactive). The growth sensitivity score in test [2] (setting [4]) is 0.66 (inactive); in test [3] (setting [4]), 1.53 (inactive).

As to `OC1CCCCC1N1CCC(c2ccccc2)CC1` (stereo not drawn) [Vesamicol hydrochloride], the “CDA2-GFP sporulation assay sensitivity score” value in test [1] (setting [4]) is 1.08 (inactive). The growth sensitivity score in test [2] (setting [4]) is -0.57 (inactive); in test [3] (setting [4]) it was -0.16 (inactive).

Take `CN1CC[C@]2(c3cccc(O)c3)Cc3nc4ccccc4cc3C[C@H]2C1`: the “CDA2-GFP sporulation assay sensitivity score” value in test [1] (setting [9]) was 5.85 (inactive). Also, the growth sensitivity score in test [2] (setting [9]) was -2.02; in test [3] (setting [9]), 0.13 (inactive).

For the compound `CCN(CC)CCOC(=O)C(O)(c1ccccc1)c1ccccc1` [Benactyzine hydrochloride], the “CDA2-GFP sporulation assay sensitivity score” value in test [1] (setting [4]) was 0.09 (inactive). Also, the figures for the growth sensitivity score in test [2] (setting [4]) and in test [3] (setting [4]) were -0.44 (inactive) and -0.83 (inactive), respectively.

As to `CCCCC/C=C\C/C=C\C/C=C\C/C=C\CCCC(=O)Nc1ccc(O)cc1`, the “CDA2-GFP sporulation assay sensitivity score” value in test [1] (setting [4]) was -4.74 (inactive). In test [3] (setting [4]), the growth sensitivity score was 2.55 (active).

Turning to `C[C@]12CCC(=O)C[C@@H]1CC[C@@H]1[C@@H]2CC[C@@]2(C)[C@H]1CC[C@]2(C)O` [Mestanolone], in test [1] (setting [7]), the “CDA2-GFP sporulation assay sensitivity score” value is 0.79 (inactive). Also, the growth sensitivity score in test [2] (setting [7]) was 2.2 (active); in test [3] (setting [7]), -0.15 (inactive).

Consider `C=C(C)CN1CC[C@]23c4c5ccc(O)c4O[C@H]2c2[nH]c4ccccc4c2C[C@@]3(O)C1C5`, for which, in test [1] (setting [7]), the “CDA2-GFP sporulation assay sensitivity score” value is 4.94 (inactive). The values for the growth sensitivity score in test [2] (setting [7]) and in test [3] (setting [7]) were 11.1 (active) and 0.61 (inactive), respectively.

Source of the values: the supplement of paper PMC3414501.
